High-throughput results as filed in PubChem.
The entries come from a sample that favours hits as a whole.
Pf Dd2 growth – Plasmodium falciparum Dd2 growth inhibition; P. falciparum Dd2 growth, SYBR Green, 72 h; Potency, µM (doses to about 28.9 µM), for inactives: at the top dose activity, negative = inhibition, most hits filed as inhibitors; 120,000 compounds, 4.3% hits; active = well fitted inhibition curve with a large enough effect;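 note: plate controls were DMSO vehicle for no effect and reference drug for full effect; nearly all actives have a fitted effect of over 65% in size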
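Readout: SYBR Green fluorescence, 485 nm excitation, 535 nm emission, after ~16 h lysis at 37C. Before that, Dd2-infected red cells (2.5% hematocrit) grew 72 h with compound, 29 uM top final concentration.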
Numbers without * were called inactive; i = inactive; ! = not active in a repeat; [ ] = dose if it differs, or a comment. Potency is the fitted concentration of half-maximal effect.

SMILES | Pf Dd2 growth
CCc1ccccc1-n1nc(-c2c(C)nc3scc(CC(=O)NCc4ccco4)n3c2=O)cc1C | -8%
Cc1cc(=O)n(CC(=O)N[C@H](c2ccccn2)C2CC(O)C2)nc1C (stereo partly specified) | -15%
Cc1cnc(C(=O)N2C[C@@H](Oc3cccnc3)C[C@H]2C(=O)NC2CC2)cn1 | 24%
CC#CCn1cc2c3c(cccc31)[C@H](CC(C)C)N[C@H](C(=O)N1CCOCC1)C2 | i
COc1ccc(F)c(CN2CCCN3CCC[C@H]3C2)c1Cl | 13µM*
CC[C@@H]1[C@@H](NC(=O)c2oc(COc3ccccc3)cc2C)[C@@H]2CCO[C@H]12 | -19%
Cc1nc(C)c(C(=O)N2CCC(Cc3noc(-c4ccccc4)n3)C2)s1 (stereo unspecified) | -26%
NCc1ccccc1-c1nc2c([nH]1)CCNC2C(=O)O (stereo unspecified) | 3%
Nc1ccc(-c2ccc(OCCn3ccnc3)cc2)cn1 | i
COCCN1CCN(C[C@@H]2C=C(C)[C@H](Cc3nnc(-c4ccc(N(C)C)cc4)o3)C[C@H]2C(C)C)CC1 | 4µM*
CCn1cc(S(=O)(=O)N2CCC(c3noc(-c4cnccn4)n3)C2)cn1 (stereo unspecified) | 68%[5.79 µM]
Cc1cccn2c(Nc3ccccc3)c(-c3ccc(N4CCOCC4)cc3)nc12 | i
COc1ccc(NC2CCCN(C(=O)c3ccc(S(N)(=O)=O)cc3)C2)cc1 (stereo unspecified) | -6%
COc1cccc(CN2CCNc3cc(-c4ccnc(C)c4)ncc3C2)c1 | i
O=C(CC1N=C2c3ccccc3N=C(SCc3ccc(F)cc3)N2C1=O)NCCc1ccccc1 (stereo unspecified) | -18%
CCNC(=O)N1[C@H]2CC[C@@H]1c1cnc(-c3ccccc3)nc1C2 | -21%
Cc1nc2c(c(-c3ccc(O)cc3)n1)CN([S+](=O)([O-])c1c(C)noc1C)CCC2 | i
COc1ccccc1CC(=O)N1CCCc2ncc(C(=O)NC(c3ccccc3)c3ccccc3)cc21 | 0%
O=C(Cn1nc2c(cc1=O)CCCCC2)NC1CCCc2c1[nH]c1ccccc21 (stereo unspecified) | -5%
CNC(=O)[C@@H]1C[C@H](n2cc(C(C)(C)NC(=O)c3cc(F)ccc3C)nn2)CN1 | 1%
Cc1cc(-c2cc3c(cn2)CN(Cc2ccc(C(F)(F)F)cc2)CCN3)ccn1 | i
CCc1cccc(CC)c1NC(=O)c1ccc2c(c1)CCN2S(=O)(=O)c1ccccc1 | 7%
COc1cc(C2Nc3c(C)cc(C)cc3-c3cc(C)nn32)cc(OC)c1O (stereo unspecified) | -4%
CCN(CC)C(=O)[C@@H](C)C1CC[C@@]2(C)CC[C@H](NC(=O)c3ccc(OC)cc3)[C@@H](C)[C@@H]2[C@H]1O (stereo partly specified) | -7%
COc1ccc(S(=O)(=O)N2Cc3ccccc3CC2C(=O)Nc2cc(Cl)ccc2Cl)cc1 (stereo unspecified) | 10µM*
SMILES | Pf Dd2 growth
COc1cc2c(cc1OC1CCCC1)NC(=O)C21CCN(c2ncc(F)cn2)CC1 | i
COc1ccc(/C=C/C(=O)Nc2cccc(F)c2)cc1 | i
Cc1nn(C)c(C)c1CN(Cc1cnc(N2CCCCC2)nc1)C1CC1 | -26%
O=C1Nc2ccccc2C12CCN(Cc1ccc(C(F)(F)F)cc1)CC2 | 13µM*
Cc1ccc(C)c(-n2cc(CN(C)CCO)c(-c3ccccc3)n2)c1 | -18%
CCOC(=O)C1(Cc2cccc(Cl)c2)CCCN(Cc2cnn(C)c2)C1 (stereo unspecified) | i
COCCNC(=O)[C@@H]1Cc2cn(Cc3cccnc3)c3cccc(c23)[C@H](CC(C)C)N1 | 11µM*
Cn1nc2n(c1=O)CCC(NS(=O)(=O)c1ccc3c(c1)CCCC3)CC2 (stereo unspecified) | i
Cc1cc(C)cc(-n2c(SCC(=O)NCc3ccc(F)cc3)nc3c([nH]c4ccccc43)c2=O)c1 | 11µM*
CNC(=O)c1ccc2c(c1)OCCN(c1cccc(OC(F)(F)F)c1)C2 | 11µM*
CC(=O)Nc1ccc(C(=O)N2CCC3(CC2)N=C(c2cccc(Br)c2)NO3)cc1 | 11µM*
O=C(NC1(c2cc(F)ccc2F)CC1)[C@H]1CCC[C@H](O)C1 | -8%
COc1ccc(NC(=O)c2ccc3c(c2)OCCN(c2ccccc2)C3)cn1 | -24%[44.1 µM]
CN(C)C(=O)[C@@H]1CN(Cc2cccnc2)C[C@H]1CO | 15%
Fc1ccc2c(c1)nc1n2[C@@H](CNCc2ccncc2F)COC1 | 5%[44.1 µM]
CCn1c(CN(C)C)nnc1C1CCN(Cc2cnc(N(C)C)s2)CC1 | 0%
O=C1NC2(CCN(C(=O)c3ccccc3F)CC2)Oc2ccccc21 | i
COc1cc2c(cc1OCc1ccccc1)N(C(=O)c1c[nH]c3ccccc13)CC21CCN(C)CC1 | 2.5µM*
COc1coc(C(=O)N2CCCC(c3ccccc3)(c3ccccc3)C2)cc1=O | -5%
Cc1[nH]c2ccccc2c1SCCNC(=O)c1ccc(F)cc1 | -28%
COc1ccc(-c2c(C)c3ccc(O)c(CN4CCCC(C)C4)c3oc2=O)cc1OC (stereo unspecified) | 11µM*
C#CCN(C)C[C@H]1CN2CC[C@H]1C[C@@H]2CNS(=O)(=O)c1ccccc1 | i
O=C1NCCCCCCN(S(=O)(=O)c2cccs2)[C@H]2CCC[C@@H]12 | -17%
O=C(Nc1cccc(C(F)(F)F)c1)c1cc2nc(-c3ccco3)cc(C(F)(F)Cl)n2n1 | 15%
O=C(/C=C/c1ccco1)Nc1ccc(F)cc1 | -14%
SMILES | Pf Dd2 growth
N#Cc1ccc(-c2nc(C(=O)NCC3CCCCC3)no2)cc1 | i
Cc1cccc(C(=O)N2C[C@@H]3CCCN4CCC[C@@H]([C@H]34)[C@H]2CCCC(=O)NCC2CC2)c1 | -25%
Cc1cc(C)nc(CNC2CCN(c3nc(C)nc4sccc34)CC2)n1 | -8%
COc1cccc([S+](=O)([O-])N2CCCC3(CC(Cc4ccccc4)=NO3)C2)c1 (stereo unspecified) | i
CCOC(=O)c1c(NC(=O)CSc2cn(CCNC(=O)c3ccccc3OC)c3ccccc23)sc2c1CCC2 | 11µM*
CN(C)C[C@@H]1CN(C)C[C@H]1NS(=O)(=O)c1cc(F)cc(F)c1 | 8.9µM*
CCOC(=O)C1(Cc2cccc(OC)c2)CCCN(Cc2cnc[nH]2)C1 (stereo unspecified) | i
COc1ccc(CNC(=O)NC2CCc3n[nH]c(=O)n3CC2)cc1 (stereo unspecified) | i
Cc1ccc(-c2cccc(CN3CCCC(c4nc5ccc(C)cc5c(=O)[nH]4)C3)c2)c(C)c1 (stereo unspecified) | 7.9µM*!
COC(=O)N1CCC2(CC1)C(=O)NCN2Cc1ccc(Cl)cc1 | i
COCCN1C(=O)c2ccccc2C(C(=O)Nc2ccc(OC)c(OC)c2)C12CCCC2 (stereo unspecified) | -3%
CCC(c1cccs1)N1C(=O)[C@H]2CN(S(=O)(=O)c3cn(C)cn3)C[C@H]2C1=O (stereo partly specified) | i
O=C1c2cnc(-c3ccccc3)nc2OCCN1Cc1ccccc1 | i
Cc1ccc(-c2cn3c(n2)CO[C@@H](CNCc2ccc(S(C)(=O)=O)cc2)C3)cc1 | i
c1ccc(CN2CC(Oc3ccc4c(c3)OCO4)C2)cc1 | -12%[44.1 µM]
